This is an account of results in PubChem BioAssay (NCATS).

Results filed as inconclusive are left out. Where a call stands in place of a potency, no number is given. Activity calls are given as the source filed them. Calls follow the shape of the dose curve; as a rule, active = well fitted inhibition curve with a large enough effect; inconclusive = small, poorly fitted or top-dose-only effect; inactive = flat fitted curve, though single readings scatter.

This experiment deals with CRL-7250. Briefly: qHTS assay to identify novel small-molecules to repurpose for Merkel cell carcinoma treatment (AID 1296009). Also: nearly all actives have a fitted effect of over 60% in size. As to conditions: MCC and control cell lines, CellTiter-Glo viability, 72 h; series mostly up to 92 µM. An outline of the steps: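 Cells were incubated with compound for 72 hr at 37 degree celsius before CellTiter-Glo addition. Luminescence was normalized with no-cell wells as full cytotoxicity and DMSO as baseline.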
On the technique in general: Quantitative high-throughput screening tests each substance at several concentrations.
Consider `CC/C=C\C(O)C(O)C1=C(C)C(=O)C2(O1)C(=O)NC(OC)(C(=O)c1ccccc1)C2O` (stereo not drawn), for which the Potency result was “inactive”.

Take `C[C@H](Oc1ccc(S(C)(=O)=O)cc1C(=O)N1CCN(c2ncc(C(F)(F)F)cc2F)CC1)C(F)(F)F`: the Potency entry is “inactive”.

With `COc1ccc(C2=CC(=O)OC2Cc2ccc(O)cc2)c(O)c1` (stereo not drawn), the Potency entry is “inactive”.

Consider `CC(C)(O)C1CCC(C)(C2CCC3(C)C4CCC5C(C)(C(=O)OC6OC(CO)C(O)C(O)C6O)C(O)CC(O)C56CC46CCC23C)O1` (stereo not drawn), for which the Potency entry was “inactive”.

`CC(C)C[C@H](CC(=O)NO)C(=O)N[C@H](C(=O)N[C@@H](C)C(=O)NCCN)C(C)(C)C`: the outcome was “inactive [at 9.27 µM]”.

Take `C=C[C@H]1[C@H](O[C@@H]2O[C@H](CO[C@@H]3OC[C@](O)(CO)[C@H]3O)[C@@H](O)[C@H](O)[C@H]2O)OC=C2C(=O)OCC[C@H]21`: the Potency entry is “inactive”.

Consider `CC1C(=O)OCC2=CCN3CCC(OC(=O)C(C)(O)C1(C)O)C23` (stereo not drawn), for which the Potency result is “inactive”.

As to `COc1ccc(CN2C(=O)C(=O)c3cc(S(=O)(=O)N4CCC[C@H]4COc4cccnc4)ccc32)cc1`, the Potency entry was “inactive”.

As to `C[C@H]1CCN2C[C@]34C[C@@]5(C(=O)Nc6c5ccc5c6OC=CC(C)(C)O5)C(C)(C)C3C[C@]12C(=O)N4C` (stereo partly drawn), the Potency result was “inactive”.

As to `C#Cc1cnc2[nH]c(=O)n(C(CC)CC)c2n1`, the Potency entry was “inactive”.

For the compound `CC(=O)OC1(C)CC(O)C2(O)C=COC(OC3OC(CO)C(O)C(O)C3O)C12` (stereo not drawn), the Potency entry was “inactive”.

Consider `CC(C#N)C(C)O[C@@H]1O[C@H](CO)[C@@H](O)[C@H](O)[C@H]1O` (stereo partly drawn), for which the Potency entry is “inactive”.

Regarding `C=C[C@H]1CN2CC[C@H]1C[C@@H]2C(O)c1ccnc2ccc(OC)cc12` (stereo partly drawn), the Potency result is “inactive”.
